# Measurements taken from PubChem BioAssay (EPA / NIEHS).
# Values joined by “and” are separate entries in the source; they are usually repeats but may differ in a detail not shown here. Equal entries are not always repeated. Records with an inconclusive call do not appear. Active and inactive are the calls of the source. Rule for the calls, unless noted: active = hit-call score of the fitted dose curve at least 0.9, where 1 is the maximum; inconclusive = response in the unintended direction; inactive = score below 0.9.
# What was measured:
# [1] = target: D(1A) dopamine receptor (Homo sapiens) (UniProt P21728); experiment: NVS_GPCR_hDRD1: NovaScreen (NVS) G Protein-Coupled Receptor Assay for human Dopamine Receptor D1 (DRD1) (AID 2283269)
# D(1A) dopamine receptor (Homo sapiens), sequence (P21728 whole entry, looked up): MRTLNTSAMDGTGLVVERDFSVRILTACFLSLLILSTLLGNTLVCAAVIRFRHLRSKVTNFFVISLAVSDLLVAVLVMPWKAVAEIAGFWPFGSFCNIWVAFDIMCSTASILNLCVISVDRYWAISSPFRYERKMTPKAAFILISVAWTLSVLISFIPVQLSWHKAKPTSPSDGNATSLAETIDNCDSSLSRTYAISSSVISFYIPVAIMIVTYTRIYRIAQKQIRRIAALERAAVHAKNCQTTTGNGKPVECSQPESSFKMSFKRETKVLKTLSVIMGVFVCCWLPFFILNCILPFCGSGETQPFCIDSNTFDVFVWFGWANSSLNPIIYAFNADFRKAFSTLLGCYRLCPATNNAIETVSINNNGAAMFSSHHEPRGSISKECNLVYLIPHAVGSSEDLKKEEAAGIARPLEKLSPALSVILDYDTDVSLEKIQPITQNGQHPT
# In short: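 Cell-free competition with radioligand, filter-trapped and scintillation-counted 1 h post-dose, using HEK293-derived human D1 preparation. Duplicate single-point testing at 25 uM first, then concentration series for actives; DMSO served as baseline, loss-of-signal scored.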
# [2] = target: Tyrosine-protein phosphatase non-receptor type 11 (Homo sapiens) (UniProt Q06124); experiment: NVS_ENZ_hPTPN11: NovaScreen (NVS) Enzymatic Assay for human Protein Tyrosine Phosphatase Non-receptor Type 11 (PTPN11) (AID 2283202)
# In short: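 Compounds first tested in duplicate at 25 uM; those reaching ~30% inhibition rerun in singleton concentration-response, top 50 uM. Phosphatase activity measured after 0.5 h by fluorescence with mobility-shift separation, relative to DMSO.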
# [3] = ATG_M_06_XSP2: Attagene TRANS-FACTORIAL Multi-Species (XSP2) HepG2 Assay for M06 Transcription Factor (Internal Marker) (AID 2283811);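 note: internal background marker reporter mRNA measured by RT-PCR and capillary electrophoresis; hits are increases in signal above the DMSO baseline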
# In short: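 Cells of the human liver line HepG2 carried transfected reporter transcription units and were treated for 24 h. Induced reporter transcripts were detected by fluorescence after RT-PCR and capillary electrophoresis, with activity fitted in the gain direction against DMSO.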
# [4] = tested on: turtle Estrogen Receptor (ERa), gene 101933533; experiment: ATG_trERa_XSP2: Attagene TRANS-FACTORIAL Multi-Species (XSP2) HepG2 Assay for turtle Estrogen Receptor (ERa) (AID 2283812);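 note: actives raise reporter signal above DMSO so AC50 reflects agonist activity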
# In short: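 Readout is reporter mRNA quantified by RT-PCR with capillary electrophoresis after 24 h compound exposure, increase relative to DMSO. Uses transiently transfected human HepG2 liver cells carrying a chimeric turtle ERa-Gal4 receptor driving GAL4-UAS reporters.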
# [5] = target: Estrogen receptor beta (Homo sapiens) (UniProt Q92731); experiment: ATG_hERb_XSP2: Attagene TRANS-FACTORIAL Multi-Species (XSP2) HepG2 Assay for human Estrogen Receptor (ERb) (AID 2283813);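 note: actives raise reporter mRNA above DMSO so AC50 reflects agonist induction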
# Estrogen receptor beta (Homo sapiens), sequence (Q92731 whole entry, looked up, the tested form may be a part): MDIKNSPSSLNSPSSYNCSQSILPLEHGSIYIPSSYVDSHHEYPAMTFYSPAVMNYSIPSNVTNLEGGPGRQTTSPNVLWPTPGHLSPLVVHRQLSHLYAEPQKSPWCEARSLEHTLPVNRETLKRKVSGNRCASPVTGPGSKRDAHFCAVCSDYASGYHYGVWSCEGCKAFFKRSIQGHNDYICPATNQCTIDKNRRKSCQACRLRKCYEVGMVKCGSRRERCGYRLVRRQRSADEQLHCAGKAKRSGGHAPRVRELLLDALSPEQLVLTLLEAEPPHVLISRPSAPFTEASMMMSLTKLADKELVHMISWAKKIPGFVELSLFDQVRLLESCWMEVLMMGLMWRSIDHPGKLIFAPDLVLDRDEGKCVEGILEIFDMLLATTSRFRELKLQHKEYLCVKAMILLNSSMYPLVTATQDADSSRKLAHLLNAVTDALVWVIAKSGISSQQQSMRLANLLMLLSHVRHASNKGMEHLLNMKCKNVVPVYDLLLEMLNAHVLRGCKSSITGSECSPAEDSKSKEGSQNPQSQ
# In short: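 Transient TRANS reporter system in HepG2: after 24 h of chemical, RNA is reverse-transcribed, reporter cDNA amplified, FAM-labelled and sized by capillary electrophoresis. Induction of the human ERb-Gal4 reporter is measured relative to DMSO.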
# [6] = target: GAL4 Transcription Factor (Internal Marker), GAL4 (gene 855828) (UniProt P04386); experiment: ATG_GAL4_XSP2: Attagene TRANS-FACTORIAL Multi-Species (XSP2) HepG2 Assay for GAL4 Transcription Factor (Internal Marker) (AID 2283814);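 note: GAL4 reporter mRNA background control in MRTU transfected cells not a receptor target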
# GAL4 Transcription Factor (Internal Marker), GAL4 (gene 855828), sequence (P04386 whole entry, looked up, the tested form may be a part): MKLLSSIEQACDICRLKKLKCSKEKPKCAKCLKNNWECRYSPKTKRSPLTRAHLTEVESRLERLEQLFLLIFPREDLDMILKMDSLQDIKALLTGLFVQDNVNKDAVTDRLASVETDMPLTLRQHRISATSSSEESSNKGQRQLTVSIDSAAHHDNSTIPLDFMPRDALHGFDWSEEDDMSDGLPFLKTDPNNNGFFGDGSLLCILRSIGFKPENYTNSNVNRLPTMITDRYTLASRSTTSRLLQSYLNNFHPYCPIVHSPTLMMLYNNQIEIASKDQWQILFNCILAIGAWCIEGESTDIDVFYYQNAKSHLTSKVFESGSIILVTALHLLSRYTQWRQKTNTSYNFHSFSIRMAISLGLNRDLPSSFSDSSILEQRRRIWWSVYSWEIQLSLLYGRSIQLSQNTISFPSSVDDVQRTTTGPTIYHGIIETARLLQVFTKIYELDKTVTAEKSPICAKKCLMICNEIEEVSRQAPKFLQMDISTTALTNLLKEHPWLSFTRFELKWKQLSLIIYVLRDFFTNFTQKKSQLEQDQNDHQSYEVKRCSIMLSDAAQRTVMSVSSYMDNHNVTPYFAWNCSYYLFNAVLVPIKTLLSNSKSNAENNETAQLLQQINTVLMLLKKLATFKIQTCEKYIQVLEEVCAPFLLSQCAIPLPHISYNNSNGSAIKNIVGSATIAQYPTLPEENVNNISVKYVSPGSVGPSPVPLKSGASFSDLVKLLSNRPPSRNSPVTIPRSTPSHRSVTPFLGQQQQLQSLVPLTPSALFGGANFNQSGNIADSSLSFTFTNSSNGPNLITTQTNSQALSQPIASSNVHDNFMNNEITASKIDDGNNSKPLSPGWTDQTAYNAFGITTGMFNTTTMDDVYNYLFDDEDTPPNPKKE
# In short: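 Background-control readout: gain-of-signal fitted against DMSO. After 24 h exposure of transfected HepG2 (MRTU, GAL4-UAS reporters; 3 nM 6-alpha-fluorotestosterone, 1.5 nM norgestrel present), transcripts quantified by RT-PCR and capillary electrophoresis fluorescence.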
# [7] = target: zebrafish Estrogen Receptor (ER1), esr1 (gene 259252) (UniProt P57717); experiment: ATG_zfER1_XSP2: Attagene TRANS-FACTORIAL Multi-Species (XSP2) HepG2 Assay for zebrafish Estrogen Receptor (ER1) (AID 2283816)
# zebrafish Estrogen Receptor (ER1), esr1 (gene 259252), sequence (P57717 whole entry, looked up, the tested form may be a part): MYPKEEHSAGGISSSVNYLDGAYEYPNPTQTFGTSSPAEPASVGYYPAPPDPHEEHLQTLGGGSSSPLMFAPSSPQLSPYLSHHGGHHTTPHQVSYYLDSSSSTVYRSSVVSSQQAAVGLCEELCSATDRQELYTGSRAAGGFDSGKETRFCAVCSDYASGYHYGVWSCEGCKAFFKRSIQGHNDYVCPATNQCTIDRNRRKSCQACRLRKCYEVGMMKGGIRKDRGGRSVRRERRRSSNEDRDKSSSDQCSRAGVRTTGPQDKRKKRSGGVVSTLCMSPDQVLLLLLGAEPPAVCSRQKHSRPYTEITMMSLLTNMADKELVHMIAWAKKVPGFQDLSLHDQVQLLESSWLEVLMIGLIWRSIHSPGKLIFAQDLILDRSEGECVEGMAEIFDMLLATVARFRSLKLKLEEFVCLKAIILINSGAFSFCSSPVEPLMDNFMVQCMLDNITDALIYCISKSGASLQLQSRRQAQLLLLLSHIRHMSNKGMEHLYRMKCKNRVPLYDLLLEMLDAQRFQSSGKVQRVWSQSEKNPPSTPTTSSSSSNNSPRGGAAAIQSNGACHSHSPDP
# In short: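 After 24 h compound exposure, RNA from transfected HepG2 cells was reverse-transcribed and reporter transcripts resolved by capillary electrophoresis. The TRANS format reads exogenous zebrafish ER1-Gal4 chimera activity on GAL4-UAS elements; gain of signal against DMSO.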
# [8] = target: chicken Estrogen Receptor (ERa), ESR1 (gene 396099) (UniProt P06212); experiment: ATG_chERa_XSP2: Attagene TRANS-FACTORIAL Multi-Species (XSP2) HepG2 Assay for chicken Estrogen Receptor (ERa) (AID 2283817);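 note: actives raise reporter signal above DMSO so AC50 reflects ER activation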
# chicken Estrogen Receptor (ERa), ESR1 (gene 396099), sequence (P06212 whole entry, looked up, the tested form may be a part): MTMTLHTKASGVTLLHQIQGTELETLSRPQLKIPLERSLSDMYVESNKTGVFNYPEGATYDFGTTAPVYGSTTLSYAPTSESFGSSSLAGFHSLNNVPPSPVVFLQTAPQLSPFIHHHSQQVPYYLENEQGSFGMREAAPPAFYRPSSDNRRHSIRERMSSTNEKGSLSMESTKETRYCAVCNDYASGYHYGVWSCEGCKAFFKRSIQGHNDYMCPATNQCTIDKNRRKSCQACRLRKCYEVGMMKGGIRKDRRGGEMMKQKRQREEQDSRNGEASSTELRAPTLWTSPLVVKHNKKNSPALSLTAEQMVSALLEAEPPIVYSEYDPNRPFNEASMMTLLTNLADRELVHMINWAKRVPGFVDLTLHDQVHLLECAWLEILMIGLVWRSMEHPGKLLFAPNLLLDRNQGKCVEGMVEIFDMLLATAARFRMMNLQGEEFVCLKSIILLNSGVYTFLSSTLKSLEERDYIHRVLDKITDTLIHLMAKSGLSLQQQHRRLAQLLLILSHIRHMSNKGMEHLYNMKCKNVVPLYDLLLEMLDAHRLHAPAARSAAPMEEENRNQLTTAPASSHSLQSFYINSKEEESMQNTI
# In short: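 Exogenous chicken ERa-Gal4 chimera activity was assessed in transfected human liver HepG2 cells after 24 h of treatment. Induced reporter mRNA was quantified fluorescently by capillary electrophoresis, with DMSO as baseline.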
# [9] = tested on: zebrafish Estrogen Receptor (ER2a), gene 317734; experiment: ATG_zfER2a_XSP2: Attagene TRANS-FACTORIAL Multi-Species (XSP2) HepG2 Assay for zebrafish Estrogen Receptor (ER2a) (AID 2283818);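 note: hits raise reporter mRNA so AC50 reflects activation of zebrafish ER2a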
# In short: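 Multiplexed trans-reporter readout: RT-PCR then capillary electrophoresis of reporter transcripts after 24 h compound treatment. Human HepG2 carries transfected zebrafish ER2a-Gal4 chimera; 3 nM 6-alpha-fluorotestosterone plus 1.5 nM norgestrel present. Induction scored against DMSO.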
# [10] = tested on: frog Estrogen Receptor (ER), gene 398734; experiment: ATG_frER1_XSP2: Attagene TRANS-FACTORIAL Multi-Species (XSP2) HepG2 Assay for frog Estrogen Receptor (ER) (AID 2283821);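 note: hits raise reporter mRNA above DMSO baseline so potency means agonist or activator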
# In short: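 Gain-of-signal mRNA reporter assay, HepG2 human liver cells, 24 h dosing; transcripts read by fluorescent RT-PCR fragment analysis, DMSO as negative control.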
# [11] = tested on: zebrafish Estrogen Receptor (ER2b), gene 317733; experiment: ATG_zfER2b_XSP2: Attagene TRANS-FACTORIAL Multi-Species (XSP2) HepG2 Assay for zebrafish Estrogen Receptor (ER2b) (AID 2283823);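 note: fitted upward as reporter gain over DMSO so potency reflects activation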
# In short: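 Reporter transcripts quantified by RT-PCR, fluorescent labelling and capillary electrophoresis after 24 h dosing of transfected HepG2 expressing zebrafish ER2b-GAL4 fusion. Medium contained 3 nM 6-alpha-fluorotestosterone plus 1.5 nM norgestrel; DMSO baseline.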
# [12] = tested on: frog Estrogen Receptor (ER2), gene 100174814; experiment: ATG_frER2_XSP2: Attagene TRANS-FACTORIAL Multi-Species (XSP2) HepG2 Assay for frog Estrogen Receptor (ER2) (AID 2283828)
# In short: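 Induction of reporter mRNA, baseline set by DMSO, is the endpoint. The panel was run in transfected HepG2 cells over 24 h, with 3 nM 6-alpha-fluorotestosterone and 1.5 nM norgestrel present to stimulate androgen receptor.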
# [13] = target: Peroxisome proliferator-activated receptor gamma (Homo sapiens) (UniProt P37231); experiment: ATG_hPPARg_XSP2: Attagene TRANS-FACTORIAL Multi-Species (XSP2) HepG2 Assay for human Peroxisome Proliferator-activated Receptor gamma (PPARg) (AID 2283829);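 note: actives raise reporter mRNA above DMSO so AC50 reflects PPARg activation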
# Peroxisome proliferator-activated receptor gamma (Homo sapiens), sequence (P37231 whole entry, looked up, the tested form may be a part): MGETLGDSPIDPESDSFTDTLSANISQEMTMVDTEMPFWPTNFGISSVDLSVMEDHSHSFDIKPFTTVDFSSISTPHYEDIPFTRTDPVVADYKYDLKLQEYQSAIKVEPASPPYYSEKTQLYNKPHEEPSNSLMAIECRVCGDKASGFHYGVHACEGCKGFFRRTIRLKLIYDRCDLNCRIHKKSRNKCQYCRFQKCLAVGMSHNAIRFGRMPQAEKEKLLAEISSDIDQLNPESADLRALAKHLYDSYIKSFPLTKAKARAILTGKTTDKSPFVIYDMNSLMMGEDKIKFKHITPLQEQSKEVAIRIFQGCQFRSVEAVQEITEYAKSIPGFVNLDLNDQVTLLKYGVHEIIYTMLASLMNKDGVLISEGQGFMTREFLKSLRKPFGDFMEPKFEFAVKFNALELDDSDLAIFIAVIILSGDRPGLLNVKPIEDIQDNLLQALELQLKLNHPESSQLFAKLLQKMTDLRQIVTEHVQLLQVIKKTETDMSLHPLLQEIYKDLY
# In short: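 HepG2 cells transiently transfected with GAL4-UAS reporter units driven by chimeric NR-Gal4 proteins; androgen receptor stimulated with 3 nM 6-alpha-fluorotestosterone and 1.5 nM norgestrel. After 24 h, reporter mRNA quantified by RT-PCR and capillary electrophoresis versus DMSO.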
# [14] = target: Nuclear receptor subfamily 1 group I member 2 (Mus musculus) (UniProt O54915); experiment: ATG_mPXR_XSP2: Attagene TRANS-FACTORIAL Multi-Species (XSP1) HepG2 Assay for mouse Pregnane X Receptor (PXR) (AID 2283831)
# Nuclear receptor subfamily 1 group I member 2 (Mus musculus), sequence (O54915 whole entry, looked up, the tested form may be a part): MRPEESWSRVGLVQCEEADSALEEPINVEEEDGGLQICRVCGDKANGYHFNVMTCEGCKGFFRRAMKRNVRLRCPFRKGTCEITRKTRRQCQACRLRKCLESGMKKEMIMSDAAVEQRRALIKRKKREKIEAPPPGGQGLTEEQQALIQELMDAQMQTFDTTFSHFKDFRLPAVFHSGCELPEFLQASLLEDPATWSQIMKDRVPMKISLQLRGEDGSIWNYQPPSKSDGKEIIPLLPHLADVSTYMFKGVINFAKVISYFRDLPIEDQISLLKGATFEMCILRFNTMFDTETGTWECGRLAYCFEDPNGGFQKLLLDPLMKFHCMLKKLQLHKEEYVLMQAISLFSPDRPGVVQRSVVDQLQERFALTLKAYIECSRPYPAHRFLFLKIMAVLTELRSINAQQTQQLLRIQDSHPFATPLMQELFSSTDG
# In short: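 HepG2 cells transiently transfected with GAL4-UAS reporter units expressing chimeric NR-Gal4 proteins; 24 h compound exposure. Reporter mRNA quantified by RT-PCR and capillary electrophoresis fluorescence; gain of signal fitted against DMSO.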
# [15] = tested on: zebrafish Peroxisome Proliferator-activated Receptor gamma (PPARg), gene 557037; experiment: ATG_zfPPARg_XSP2: Attagene TRANS-FACTORIAL Multi-Species (XSP2) HepG2 Assay for zebrafish Peroxisome Proliferator-activated Receptor gamma (PPARg) (AID 2283833);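 note: reporter mRNA from a zebrafish PPARg GAL4 chimera measured by RT-PCR and capillary electrophoresis; actives increase reporter signal over DMSO so AC50 reflects activation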
# In short: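 HepG2 cells transiently transfected with multiplexed GAL4-UAS reporter units expressing chimeric NR-Gal4 receptors, dosed 24 h. Reporter mRNA quantified by RT-PCR, fluorescent labelling, HpaI digestion and capillary electrophoresis; gain of signal fitted against DMSO.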
# [16] = tested on: turtle Thyroid Hormone Receptor, alpha (TRa), gene 101949057; experiment: ATG_trTRa_XSP2: Attagene TRANS-FACTORIAL Multi-Species (XSP1) HepG2 Assay for turtle Thyroid Hormone Receptor, alpha (TRa) (AID 2283834);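 note: hits raise reporter mRNA over the DMSO baseline so AC50 marks activators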
# In short: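 HepG2 cells transiently transfected with GAL4-UAS reporter units for chimeric turtle TRa-Gal4; mRNA measured 24 h after dosing by RT-PCR and capillary electrophoresis fluorescence, gain of signal fitted against DMSO.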
# [17] = ATG_M_61_XSP2: Attagene TRANS-FACTORIAL Multi-Species (XSP2) HepG2 Assay for M61 Transcription Factor (Internal Marker) (AID 2283835; active = hit-call score of the fitted dose curve at least 0.9, where 1 is the maximum; inactive = score below 0.9;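 note: reporter mRNA of an internal background marker read by RT-PCR and capillary electrophoresis; active means a rise in signal above the DMSO baseline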)
# In short: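 Signal was mRNA induction detected as fluorescence after RT-PCR and capillary electrophoresis, analysed in the gain direction with DMSO as baseline. HepG2 cells transiently carrying reporter constructs received chemicals for 24 h.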
# [18] = target: zebrafish Thyroid Hormone Receptor beta (TRb), thrb (gene 30607) (UniProt Q9PVE4); experiment: ATG_zfTRb_XSP2: Attagene TRANS-FACTORIAL Multi-Species (XSP1) HepG2 Assay for zebrafish Thyroid Hormone Receptor beta (TRb) (AID 2283836)
# zebrafish Thyroid Hormone Receptor beta (TRb), thrb (gene 30607), sequence (Q9PVE4 whole entry, looked up): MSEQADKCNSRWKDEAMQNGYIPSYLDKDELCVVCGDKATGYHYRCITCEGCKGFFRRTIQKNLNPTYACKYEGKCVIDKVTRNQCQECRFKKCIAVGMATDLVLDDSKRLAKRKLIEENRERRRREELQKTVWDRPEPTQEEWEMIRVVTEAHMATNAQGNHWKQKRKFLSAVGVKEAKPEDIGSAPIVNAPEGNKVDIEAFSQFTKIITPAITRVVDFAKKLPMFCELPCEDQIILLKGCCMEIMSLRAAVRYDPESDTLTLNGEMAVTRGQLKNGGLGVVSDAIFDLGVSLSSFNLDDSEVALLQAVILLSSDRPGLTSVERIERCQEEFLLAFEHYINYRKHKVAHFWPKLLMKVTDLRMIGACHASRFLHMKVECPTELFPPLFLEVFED
# In short: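 Reporter transcripts were measured by RT-PCR with fluorescent primer extension and capillary electrophoresis, 24 h after chemical dosing of transiently transfected HepG2 cells. Activity was scored as upward signal versus DMSO baseline.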
# [19] = ATG_XTT_Cytotoxicity_XSP2: Cytotoxicity Assessment in the Attagene TRANS-FACTORIAL Multi-Species (XSP2) HepG2 Assay (AID 2283837)
# In short: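 XTT-based cell number read-out in human HepG2 liver cells carrying transfected reporter units, measured 24 h after chemical dosing. Activity is signal loss versus DMSO baseline.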
# [20] = target: human Thyroid hormone Receptor alpha (TRa), THRA (gene 7067) (UniProt P10827); experiment: ATG_hTRa_XSP2: Attagene TRANS-FACTORIAL Multi-Species (XSP2) HepG2 Assay for human Thyroid hormone Receptor alpha (TRa) (AID 2283838)
# human Thyroid hormone Receptor alpha (TRa), THRA (gene 7067), sequence (P10827 whole entry, looked up, the tested form may be a part): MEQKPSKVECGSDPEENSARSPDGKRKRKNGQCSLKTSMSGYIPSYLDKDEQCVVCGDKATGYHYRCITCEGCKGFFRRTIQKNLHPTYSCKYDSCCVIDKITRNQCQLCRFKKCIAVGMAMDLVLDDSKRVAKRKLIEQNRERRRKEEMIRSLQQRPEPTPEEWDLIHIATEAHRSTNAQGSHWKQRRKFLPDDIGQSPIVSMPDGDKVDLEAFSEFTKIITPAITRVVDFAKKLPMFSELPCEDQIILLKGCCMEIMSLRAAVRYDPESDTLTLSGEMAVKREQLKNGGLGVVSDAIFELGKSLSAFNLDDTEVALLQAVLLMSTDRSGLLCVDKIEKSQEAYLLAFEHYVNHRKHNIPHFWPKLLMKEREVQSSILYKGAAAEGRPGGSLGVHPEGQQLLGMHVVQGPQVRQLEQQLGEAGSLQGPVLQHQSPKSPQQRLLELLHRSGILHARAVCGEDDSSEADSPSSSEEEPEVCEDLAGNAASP
# In short: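 Gain-of-signal in reporter mRNA, relative to DMSO, after 24 h dosing of transfected HepG2; quantitation by RT-PCR fragment analysis on capillary electrophoresis.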
Structure (SMILES),AC50 [1],outcome [2],outcome [3],AC50 [4],AC50 [5],outcome [6],AC50 [7],AC50 [8],AC50 [9],AC50 [10],AC50 [11],AC50 [12],AC50 [13],outcome [14],outcome [15],outcome [16],outcome [17],outcome [18],outcome [19],outcome [20]
CCCCCCCCCCCCCCCCCC[N+](C)(C)C,2530 nM (active),,,,,,,,,,,,,,,,,,,
Cc1cc(O)cc(C)c1Cl,,inactive,inactive,45.8 µM (active) and 16.2 µM (active),7.77 µM (active) and 7.9 µM (active),inactive,76 µM (active) and 29.7 µM (active),24.2 µM (active) and 31.7 µM (active),100 µM (active) and 23.8 µM (active),66.8 µM (active) and 26.3 µM (active),68.1 µM (active) and 34.5 µM (active),29.3 µM (active) and 19.5 µM (active),48.2 µM (active) and 63.3 µM (active),inactive,inactive,inactive,inactive,inactive,inactive,inactive
